ADAM10 inh: inhibitors of human ADAM10 | O14672 | recombinant ADAM10, EDANS/DABCYL FRET peptide cleavage, 3 h | inhibition, % at 7 µM | 370,000 compounds, 0.62% hits | AID 720582;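 active = inhibition above a per-campaign cutoff equal to the mean of compounds falling between control-based bounds plus 3 SD, cut at about 20% in these data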;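 also: 0% = DMSO wells while the 100% control is not disclosed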
Target sequence (O14672 214-748 limits assumed): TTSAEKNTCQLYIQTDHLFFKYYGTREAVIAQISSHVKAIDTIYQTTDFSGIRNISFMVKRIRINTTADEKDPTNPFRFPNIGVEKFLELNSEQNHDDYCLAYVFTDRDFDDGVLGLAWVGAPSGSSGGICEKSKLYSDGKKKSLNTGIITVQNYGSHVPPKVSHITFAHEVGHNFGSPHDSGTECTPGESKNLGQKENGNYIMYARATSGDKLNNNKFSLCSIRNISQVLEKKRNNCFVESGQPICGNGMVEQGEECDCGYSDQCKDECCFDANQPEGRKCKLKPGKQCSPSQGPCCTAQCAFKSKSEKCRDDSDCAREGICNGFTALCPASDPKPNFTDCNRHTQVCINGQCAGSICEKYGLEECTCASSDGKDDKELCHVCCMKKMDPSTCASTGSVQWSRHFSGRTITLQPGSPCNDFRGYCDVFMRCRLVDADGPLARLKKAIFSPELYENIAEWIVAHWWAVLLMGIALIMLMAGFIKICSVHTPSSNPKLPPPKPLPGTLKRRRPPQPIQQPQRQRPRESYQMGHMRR
PLCg1 inh: PLC-gamma1 (human) inhibition, primary screen; P19174; purified PLC-gamma1, fluorogenic substrate, fluorescence; inhibition, % at 12.2 µM; 370,000 compounds, 0.84% hits; AID 720700; in the data active = inhibition above about 9.5%
ADAM17 inh: inhibits human ADAM17; recombinant ADAM17, EDANS/DABCYL FRET peptide cleavage; inhibition, % at 6.95 µM; 370,000 compounds, 0.83% hits;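 active = inhibition above the mean of compounds lying between control limits plus 3 SD, set per campaign, cut at about 8.5% in these data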;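 also: 0% = DMSO-only wells as the low control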
PLCb3 inh: PLC-beta3 (human) inhibition, primary screen; inhibition, % at 12.2 µM; Q01970; AID 720704; 370,000 compounds, 0.18% hits; Purified PLC-beta3, fluorogenic substrate, fluorescence; in the data active = inhibition above about 11%;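 also: 0% = median of compound wells on plate and 100% = full blocker control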
proKLK7 act: activators of human kallikrein-7 zymogen; activation, % at 7 µM; P49862; purified proKLK7, EDANS-DABCYL substrate fluorescence; 100% is mature enzyme control, 0% vehicle; 370,000 compounds, 0.9% hits;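 active = activation above the mean of all tested compounds plus 3 SD, computed per campaign excluding outliers beyond control limits, cut at about 13% in these data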
ADAM10 confirm: confirmation of inhibitors of human ADAM10 | ADAM10 QFRET peptide cleavage, EDANS fluorescence | inhibition, % at 6.95 µM | AID 743208 | shares compounds with ADAM10 inh | 2,100 compounds, 1% hits;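 active = inhibition above about 20% chosen separately for each screening run, limit read from the data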;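 also: 0% = DMSO wells and 100% = marimastat wells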
ADAM17 counter: ADAM17 inhibition, counter-screen for ADAM10 exosite hits; shares compounds with ADAM10 inh; ADAM17 QFRET peptide cleavage, EDANS fluorescence; inhibition, % at 6.95 µM; 2,100 compounds, 0.5% hits; AID 743214;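 active = mean triplicate inhibition above the solvent-only control wells' mean plus 3 SD, cut at about 12% in these data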;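 also: 0% = DMSO wells and 100% = marimastat wells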
ADAM10 counter: counter-screen for ADAM17 exosite inhibitors: inhibitors of human ADAM10. shares compounds with ADAM17 inh. recombinant ADAM10, EDANS/DABCYL FRET peptide cleavage, 3 h. inhibition, % at 6.95 µM. 2,900 compounds, 47% hits. AID 743256;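 active = mean inhibition over the triplicate runs exceeds the activity threshold set in the earlier primary screen, cut at about 20% in these data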;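 also: 0% = DMSO wells and 100% = marimastat wells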
ADAM17 confirm: human ADAM17 inhibition, confirmation; recombinant ADAM17, EDANS/DABCYL QFRET peptide cleavage; shares compounds with ADAM17 inh; 2,900 compounds, 65% hits; inhibition, % at 6.95 µM;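 active = mean inhibition across replicates above the hit cutoff set in the primary screen, cut at about 8.5% in these data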;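 also: 0% = DMSO wells and 100% = marimastat wells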
Starred values were filed as active, the others as inactive; nt = not tested or not shown. Compounds with a hit are over-represented: about 2.9% of the library has one in this group of screens.

SMILES	ADAM10 inh	PLCg1 inh	ADAM17 inh	PLCb3 inh	proKLK7 act	ADAM10 confirm	ADAM17 counter	ADAM10 counter	ADAM17 confirm
COc1ccccc1-c1coc2cc(O)cc(O)c2c1=O	-8	-2	-3	0	0	nt	nt	nt	nt
O=C(c1cccs1)N1N=C(c2ccccc2)CC1c1ccc(O)cc1 (stereo not drawn)	27*	-22	16*	-29	0	14	4	30*	21*
O=S1(=O)c2c(NCc3ccco3)cccc2Oc2ccccc2CN1Cc1cn(Cc2ccc(C(F)(F)F)cc2)nn1	-8	-29	0	-50	-8	nt	nt	nt	nt
CC12CCC(CC1=O)C2(C)C (stereo not drawn)	-2	6	0	4	0	nt	nt	nt	nt
O=C(Cn1nc(C(F)(F)F)c2c1CCCCC2)N1CCOCC1	-6	-1	-2	-1	0	nt	nt	nt	nt
CC(=O)Nc1ccc(NC(=O)C2C3CCC(C3)C2C(=O)O)cc1 (stereo not drawn)	6	6	-5	-1	0	nt	nt	nt	nt
O=C1CCC(C(=O)OCc2nnc(-c3ccc(Cl)cc3)o2)=NN1	-6	0	2	-4	0	nt	nt	nt	nt
CCN(c1ccccc1)S(=O)(=O)c1ccc(C(=O)Nc2cccc(NC(C)=O)c2)cc1	22*	2	8.9*	2	-1	8	2	3	3
COc1ccc(NS(=O)(=O)c2cccc(NC(=O)CCC(=O)c3ccc(Cl)cc3)c2)cc1	30*	7	14*	5	0	7	2	34*	19*
CCCc1c(C(=O)N/N=C/C2CC=CCC2)nnn1-c1nonc1N (stereo not drawn)	-10	-3	-5	-5	0	nt	nt	nt	nt
Cc1ccc(NC(=O)c2nc[nH]c2C(=O)N[C@H](C)c2ccccc2)cc1	20*	1	13*	1	0	5	2	20*	11*
CN(C(=O)c1cccc(NC(=O)Cc2ccc(NC(=O)C3CCN(S(=O)(=O)c4cccc([N+](=O)[O-])c4)CC3)cc2)c1)C1CCC1	20*	4	12*	4	1	0	0	24*	8.9*
C[C@@H](NC(=O)c1[nH]cnc1C(=O)Nc1ccccc1)c1ccccc1	16	2	3	0	0	nt	nt	nt	nt
Cc1ccc(C2CC2C(=O)NNC(=S)Nc2cccc(Cl)c2)cc1 (stereo not drawn)	39*	7	22*	4	0	7	1	24*	11*
COc1ccc(C(CC(=O)c2ccc(C)cc2)Nc2ccc([N+](=O)[O-])cc2)cc1 (stereo not drawn)	20*	3	14*	2	1	6	2	19	13*
C#CCCCN([C@@H](CC(C)C)C(=O)OC)S(=O)(=O)c1ccc(F)cc1Br	5	-2	1	0	0	nt	nt	nt	nt
O=C(NC1=N[C@@]2(C=C3CCCCC3n3c(=O)n(-c4ccccc4)c(=O)n32)CN1Cc1ccccc1)c1ccccc1 (stereo partly drawn)	9	-7	2	-12	0	nt	nt	nt	nt
Cc1ccc(-c2cc(NC=O)c3ncc(-c4cccc(C(=O)N(C)C)c4)n3c2)cc1	-48	-43	-14	-56	-2	nt	nt	nt	nt
CCCCN1CC(COCc2ccccc2)Oc2cccc(OCCN3C(=O)[C@@H]4[C@H](C3=O)C3C=C[C@H]4C3)c2S1(=O)=O (stereo partly drawn)	26*	8	13*	1	1	7	2	44*	18*
Cc1ccc(-n2c(SCC(=O)Nc3ccccc3-c3ccccc3)nnc2-c2cccnc2)cc1	10	4	5	1	1	nt	nt	nt	nt
O=C(Nc1ccc(C(F)(F)F)cc1)C1CCCCN1S(=O)(=O)c1ccccc1 (stereo not drawn)	28*	5	10*	-9	0	4	1	15	7
COC(=O)C1CN(C2CC2)CCS(=O)(=O)N1Cc1cn(Cc2ccccc2)nn1 (stereo not drawn)	-5	1	0	-2	0	nt	nt	nt	nt
CCCCNC(=O)C1(C(=O)C2CC2)CC(C(=O)OCC)=NO1 (stereo not drawn)	-2	-2	0	3	0	nt	nt	nt	nt
CC(C)NC(=O)N(C)C[C@H]1Oc2ccc(NC(=O)Cc3ccccc3)cc2C(=O)N([C@H](C)CO)C[C@@H]1C	1	1	9.1*	3	1	nt	nt	-9	1
O=C(OCC#CCSc1nnc(-c2cccc3ccccc23)o1)C1CCCC1	-43	-17	-11	-23	nt	nt	nt	nt	nt
SMILES	ADAM10 inh	PLCg1 inh	ADAM17 inh	PLCb3 inh	proKLK7 act	ADAM10 confirm	ADAM17 counter	ADAM10 counter	ADAM17 confirm
O=C(Nc1nc2ccc(F)cc2s1)C1CCN(S(=O)(=O)c2cc([N+](=O)[O-])ccc2Cl)CC1	21*	0	8.8*	0	1	5	2	15	13*
CC(C)C[C@H](NC(=O)c1nc[nH]c1C(=O)NCC(=O)OCc1ccccc1)C(=O)OC(C)(C)C	23*	2	8.9*	3	0	5	1	33*	16*
Oc1ccccc1-c1cc(-c2ccc(F)cc2)n[nH]1	3	1	0	-3	0	nt	nt	nt	nt
Nc1cccc(Oc2c(F)c(F)c(Oc3cccc(N)c3)c(F)c2F)c1	23*	1	9.2*	-4	0	4	1	41*	20*
Cc1ccc(C)c(Cn2nnc3c(=O)[nH]c(C4CCN(S(=O)(=O)c5ccc(S(=O)(=O)NC6CC6)cc5)CC4)nc32)c1	25*	7	11*	-2	0	5	2	39*	21*
CC(NC(=O)Cn1nc(-c2ccccc2)c2ccccc2c1=O)c1ccccc1 (stereo not drawn)	-2	1	-1	4	0	nt	nt	nt	nt
CCOC(=O)C1=CN(Cc2cccc(F)c2)S(=O)(=O)NC1c1ccc(Br)cc1F (stereo not drawn)	21*	4	9.6*	1	0	3	1	24*	15*
COc1ccccc1CNS(=O)(=O)c1cc(-c2cc(C)no2)ccc1C(C)C	32*	3	11*	-11	0	2	1	17	12*
COc1cc(NS(=O)(=O)c2ccc(NC(=S)NC(=O)C3CCCC3)cc2)nc(OC)n1	10	1	-2	0	0	nt	nt	nt	nt

Assay outcomes from PubChem BioAssay.
